Source: PubChem BioAssay (The Scripps Research Institute Molecular Screening Center)
In the library only some 1.6% were active in any assay of this set; here they are far more common.
OPRM1-OPRD1 inv: mu-delta opioid heterodimer inverse agonism | P35372+P41143 | cell-based MOR-DOR heterodimer luminescence | inhibition, % at 9.3 µM | actives 0.21% (n = 340,000) | AID 504357; in the data active = inhibition above about 22%, passing the limit was not always enough;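 note: 0% = cells with DMSO and 100% = wells without cells with DMSO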
m5-HT2A agonist: mouse HTR2A agonism via beta-arrestin recruitment; activation, % at 7.6 µM; actives 0.66% (n = 360,000); CHO-K1 mHTR2A beta-arrestin complementation, luminescence; percent of 30 µM serotonin response; AID 624169; P35363;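 active = activation above a run cutoff, the mean activation of all tested compounds plus 3 SD, cut at about 14% in these data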;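 note: 0% = plate median of compound wells and 100% = 30 µM serotonin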
HTR5A inv ctr: HTR5A inverse agonism, opioid heterodimer counter-screen | actives 0.083% (n = 340,000) | HTR5A cell line, luminescence | AID 504634 | P47898 | inhibition, % at 9.3 µM; in the data active = inhibition mostly above about 23%, no sharp cut-off; inactive = mostly below about 18%;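 note: 0% = cells with DMSO and 100% = no-cell wells with DMSO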
Target sequence (P47898 whole entry, looked up): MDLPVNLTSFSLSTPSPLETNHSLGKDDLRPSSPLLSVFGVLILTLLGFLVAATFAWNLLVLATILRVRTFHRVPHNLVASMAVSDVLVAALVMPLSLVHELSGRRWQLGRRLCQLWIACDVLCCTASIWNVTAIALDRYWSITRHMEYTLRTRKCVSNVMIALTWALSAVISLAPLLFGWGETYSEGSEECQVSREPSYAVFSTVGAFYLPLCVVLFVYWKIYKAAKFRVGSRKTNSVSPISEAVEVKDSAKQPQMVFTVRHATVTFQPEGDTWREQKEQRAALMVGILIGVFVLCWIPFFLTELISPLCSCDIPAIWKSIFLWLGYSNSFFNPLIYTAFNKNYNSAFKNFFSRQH
HTR5A ag ctr: HTR5A agonism, opioid heterodimer counter-screen. actives 0.61% (n = 340,000). AID 504692. activation, % at 9.3 µM. HTR5A agonist assay, luminescence, cell-based; in the data active = activation mostly above about 9.5%, no sharp cut-off; inactive = mostly below about 7.6%;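 note: 0% = cells with vehicle only and 100% = reference agonist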
OPRM1-OPRD1 ag: OPRM1-OPRD1 heterodimerization agonism. P35372+P41143. cells, luminescence. activation, % at 9.3 µM. actives 0.3% (n = 340,000). AID 504326;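 note: 0% = vehicle-treated cells and 100% = reference agonist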
OPRM1-D1 ag cf: OPRM1-OPRD1 heterodimer agonism, confirmation. activation, % at 9.3 µM. cells, MOR-DOR heterodimerization, luminescence complementation. AID 504904. actives 45% (n = 830). shares compounds with OPRM1-OPRD1 ag;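 note: 0% = vehicle-treated cells and 100% = reference agonist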
HTR5A ag counter: counter-screen for OPRM1-OPRD1 agonists: human HTR5A agonism | shares compounds with OPRM1-OPRD1 ag | HTR5A agonist counterscreen, cell luminescence | activation, % at 9.3 µM | actives 8% (n = 830); in the data active = activation above about 17%;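 note: 0% = vehicle-treated cells and 100% = reference agonist response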
Active calls of the source: *. Cut-off read from the data, not from the text of the source, unless noted: active = activation above about 18%; inactive = the rest.

Results for O=S(=O)(Nc1cc(Cl)ccc1-n1cncn1)c1ccccc1Cl ?
OPRM1-OPRD1 inv: -313; m5-HT2A agonist: 7; HTR5A inv ctr: -9; HTR5A ag ctr: 3; OPRM1-OPRD1 ag: 73*; OPRM1-D1 ag cf: -1; HTR5A ag counter: -2

Results for CCCCC(=O)NC(=S)Nc1cccc(NC(=O)c2ccccc2)c1 ?
OPRM1-OPRD1 inv: 10; m5-HT2A agonist: -5; HTR5A inv ctr: 11; HTR5A ag ctr: -4; OPRM1-OPRD1 ag: -2

Results for CC(C)CC(/C(O)=C(\C#N)c1nc2ccccc2[nH]1)N1C(=O)c2ccccc2C1=O (stereo not drawn) ?
OPRM1-OPRD1 inv: -141; m5-HT2A agonist: -1; HTR5A inv ctr: -12; HTR5A ag ctr: 2; OPRM1-OPRD1 ag: 31*; OPRM1-D1 ag cf: 30*; HTR5A ag counter: 4

How did C=CC[C@@H](CC(=O)N(CCO)Cc1ccccc1)C(=O)N[C@@H](COC(=O)[C@H](CC=C)CC(=O)OC(C)(C)C)Cc1c[nH]c2ccccc12 do in these assays?
OPRM1-OPRD1 inv: -149; m5-HT2A agonist: -8; HTR5A inv ctr: 12; HTR5A ag ctr: 4; OPRM1-OPRD1 ag: 26*; OPRM1-D1 ag cf: 17; HTR5A ag counter: 4

What do the screens show for `Cc1ccc(NC(=O)c2cc(S(=O)(=O)N3CCCCC3)c[nH]2)cc1C`?
OPRM1-OPRD1 inv: -177; m5-HT2A agonist: -4; HTR5A inv ctr: 6; HTR5A ag ctr: -2; OPRM1-OPRD1 ag: 30*; OPRM1-D1 ag cf: 14; HTR5A ag counter: 9

How did COc1ccc(CCC(C)N2CCOCC2)cc1 (stereo not drawn) do in these assays?
OPRM1-OPRD1 inv: 8; m5-HT2A agonist: 5; HTR5A inv ctr: 2; HTR5A ag ctr: -1; OPRM1-OPRD1 ag: -2

Results for CCOc1ccc2nc(NCCNC(=O)Nc3cccc(C)c3)c(C#N)cc2c1 ?
OPRM1-OPRD1 inv: -81; m5-HT2A agonist: -4; HTR5A inv ctr: -15; HTR5A ag ctr: 4; OPRM1-OPRD1 ag: 14

How did O=C(Nc1ccc(-c2csc(-c3ccccc3)n2)cc1)c1ccccc1Cl do in these assays?
OPRM1-OPRD1 inv: 7; m5-HT2A agonist: 0; HTR5A inv ctr: 3; HTR5A ag ctr: 2; OPRM1-OPRD1 ag: -1

How did CN(C)CCCN(C(=O)c1ccc(S(=O)(=O)N(C)Cc2ccccc2)cc1)c1nc2c(F)cccc2s1 do in these assays?
OPRM1-OPRD1 inv: -244; m5-HT2A agonist: 2; HTR5A inv ctr: 3; HTR5A ag ctr: 0; OPRM1-OPRD1 ag: 47*; OPRM1-D1 ag cf: 108*; HTR5A ag counter: -3

Results for O=C(COc1ccc(F)cc1)NCCNC(=O)COc1ccc(F)cc1 ?
OPRM1-OPRD1 inv: 8; m5-HT2A agonist: -3; HTR5A inv ctr: 3; HTR5A ag ctr: -1; OPRM1-OPRD1 ag: -2

Results for O=C(NCc1cccnc1)Nc1cccc(Cl)c1 ?
OPRM1-OPRD1 inv: 6; m5-HT2A agonist: -11; HTR5A inv ctr: 6; HTR5A ag ctr: -2; OPRM1-OPRD1 ag: -1

What do the screens show for `CCc1nnc(NC(=O)CSc2ccc(-c3nc4ccccc4[nH]3)cn2)s1`?
OPRM1-OPRD1 inv: -1; m5-HT2A agonist: 2; HTR5A inv ctr: 11; HTR5A ag ctr: -4; OPRM1-OPRD1 ag: 0

What do the screens show for `COc1ccc(-c2ccc(C(=O)NCc3ccc(N4CCN(C)CC4)cc3)c3occc23)c(C)c1`?
m5-HT2A agonist: 5

Results for Nc1nc(SCC(=O)Nc2ccccc2)nc2nc3c(cc12)CCCC3 ?
OPRM1-OPRD1 inv: -194; m5-HT2A agonist: 6; HTR5A inv ctr: -52; HTR5A ag ctr: 9; OPRM1-OPRD1 ag: 35*; OPRM1-D1 ag cf: 7; HTR5A ag counter: 5

Results for CN1CCN(c2ccc(NC(=O)c3ccc(-c4ccccc4F)o3)cc2)CC1 ?
OPRM1-OPRD1 inv: inactive; m5-HT2A agonist: -2; HTR5A inv ctr: -38; HTR5A ag ctr: 4; OPRM1-OPRD1 ag: 158*; OPRM1-D1 ag cf: 249*; HTR5A ag counter: 7

Results for O=C(NCC(c1ccc(F)cc1)N1CCOCC1)c1ccc(-c2ccccc2)cc1 (stereo not drawn) ?
OPRM1-OPRD1 inv: -78; m5-HT2A agonist: -3; HTR5A inv ctr: 15; HTR5A ag ctr: -2; OPRM1-OPRD1 ag: 21*; OPRM1-D1 ag cf: 1; HTR5A ag counter: -3

How did CC1(C)CC(=O)c2c(nc(SCC(=O)Nc3nsc(-c4ccccc4)n3)c(C#N)c2-c2ccccc2)C1 do in these assays?
OPRM1-OPRD1 inv: -13; m5-HT2A agonist: -4; HTR5A inv ctr: -7; HTR5A ag ctr: 3; OPRM1-OPRD1 ag: 2

What do the screens show for `Cc1cc2c(cc1C)CSC(c1c(O)ccc3ccccc13)SC2`?
OPRM1-OPRD1 inv: -161; m5-HT2A agonist: 5; HTR5A inv ctr: 5; HTR5A ag ctr: -4; OPRM1-OPRD1 ag: 31*; OPRM1-D1 ag cf: 19*; HTR5A ag counter: 1

What do the screens show for `COc1ccc2[nH]c3c(=O)n(/N=C/[C@H]4C(C)C=C(C)CC4C)c(=O)[nH]c3c2c1` (stereo partly drawn)?
OPRM1-OPRD1 inv: -274; m5-HT2A agonist: -5; HTR5A inv ctr: -4; HTR5A ag ctr: 1; OPRM1-OPRD1 ag: 54*; OPRM1-D1 ag cf: 39*; HTR5A ag counter: 16

Results for C=C(C)COc1ccc(-c2n[nH]c(C)c2-c2ccc(OC)cc2)c(O)c1 ?
OPRM1-OPRD1 inv: -176; m5-HT2A agonist: -1; HTR5A inv ctr: -16; HTR5A ag ctr: 8; OPRM1-OPRD1 ag: 30*; OPRM1-D1 ag cf: -2; HTR5A ag counter: -2

How did CCOC(=O)c1c2c(n(-c3ccc(OC)cc3)c1C)C(=O)C(=O)c1ccccc1-2 do in these assays?
OPRM1-OPRD1 inv: -97; m5-HT2A agonist: 11; HTR5A inv ctr: -40; HTR5A ag ctr: 10; OPRM1-OPRD1 ag: 20*; OPRM1-D1 ag cf: 15; HTR5A ag counter: 1

How did CCc1ccc2nc(N(CCCN(C)C)C(=O)c3ccc(S(=O)(=O)N4CCc5ccccc5C4)cc3)sc2c1 do in these assays?
OPRM1-OPRD1 inv: -168; m5-HT2A agonist: 0; HTR5A inv ctr: -17; HTR5A ag ctr: 5; OPRM1-OPRD1 ag: 29*; OPRM1-D1 ag cf: 36*; HTR5A ag counter: 5

How did COc1ccc(C(CNC(=O)c2cccc(S(=O)(=O)NCc3ccccc3)c2)N(C)C)cc1 (stereo not drawn) do in these assays?
OPRM1-OPRD1 inv: -104; m5-HT2A agonist: -12; HTR5A inv ctr: 12; HTR5A ag ctr: -2; OPRM1-OPRD1 ag: 20*; OPRM1-D1 ag cf: 15; HTR5A ag counter: 0

What do the screens show for `Cc1ccc(S(=O)(=O)Nc2c(NC3CCCCC3)c3ccccc3oc2=O)c(C)c1`?
OPRM1-OPRD1 inv: -3; m5-HT2A agonist: 0; HTR5A inv ctr: -12; HTR5A ag ctr: -8; OPRM1-OPRD1 ag: 1

Results for C=CCN(Cc1nc(-c2ccccc2)no1)C(=O)c1ccco1 ?
OPRM1-OPRD1 inv: -5; m5-HT2A agonist: 2; HTR5A inv ctr: 7; HTR5A ag ctr: -1; OPRM1-OPRD1 ag: 1

How did CSc1cccc(NC(=O)Cn2cnc(S(=O)(=O)N3CCCC3)c2)c1 do in these assays?
OPRM1-OPRD1 inv: -2; m5-HT2A agonist: 2; HTR5A inv ctr: 8; HTR5A ag ctr: 0; OPRM1-OPRD1 ag: 0
